# Measured values reported in ChEMBL document CHEMBL3988442, “University of Dundee, Small-Polar-MMV Screening Library” (2021).
# Biological target: T1, Methionyl-tRNA synthetase, putative (Leishmania donovani (strain BPK282A1)) (UniProt E9BF75)
# T1 sequence (whole entry): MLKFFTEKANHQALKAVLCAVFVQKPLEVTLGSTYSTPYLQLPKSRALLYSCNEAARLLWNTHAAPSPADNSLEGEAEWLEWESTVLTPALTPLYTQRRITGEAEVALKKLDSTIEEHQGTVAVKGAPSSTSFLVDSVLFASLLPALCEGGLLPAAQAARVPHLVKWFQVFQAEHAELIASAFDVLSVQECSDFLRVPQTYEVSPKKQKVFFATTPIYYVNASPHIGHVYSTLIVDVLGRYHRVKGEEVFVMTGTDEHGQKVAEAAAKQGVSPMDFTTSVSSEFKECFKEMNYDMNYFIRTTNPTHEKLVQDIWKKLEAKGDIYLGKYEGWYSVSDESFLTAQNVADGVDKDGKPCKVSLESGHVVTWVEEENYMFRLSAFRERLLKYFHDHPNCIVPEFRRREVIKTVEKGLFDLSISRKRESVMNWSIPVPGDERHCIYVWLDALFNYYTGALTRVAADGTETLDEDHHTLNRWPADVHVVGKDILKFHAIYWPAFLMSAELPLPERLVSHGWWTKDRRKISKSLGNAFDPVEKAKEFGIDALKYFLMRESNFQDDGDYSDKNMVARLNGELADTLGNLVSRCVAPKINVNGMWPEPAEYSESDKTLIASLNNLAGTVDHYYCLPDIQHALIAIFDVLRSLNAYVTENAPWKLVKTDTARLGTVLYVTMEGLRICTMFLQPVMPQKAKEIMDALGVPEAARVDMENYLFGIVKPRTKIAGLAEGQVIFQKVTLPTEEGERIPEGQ
# Assay: Leishmania donovani Methionine tRNA synthetase (LdMetRS):v7. Dose response assay
# Type: functional
# Parameters: conc 80 nM, time 150 minutes
smiles,measurement,setting,value
O=C(c1c[nH]cn1)N1CCC(F)(F)C2(CCN(c3ccccn3)C2)C1 (stereo not drawn),PXC50,MAX_EFFECT 10.79812207,< 4
same,PXC50,MAX_EFFECT 12.40740741,< 4
Cc1nc(N(C)CCC(=O)O)c2cc(-c3ccccc3)sc2n1,PXC50,MAX_EFFECT 10.96256684,< 4
same,PXC50,MAX_EFFECT 15.76086957,< 4
Cc1cc(N)n(-c2nc(C)nc3sc4c(c23)CCCC4)n1,PXC50,MAX_EFFECT 11.22994652,< 4
same,PXC50,MAX_EFFECT 12.02185792,< 4
COCCN(Cc1sccc1C)c1nc(C)nc2sccc12,PXC50,MAX_EFFECT 12.79373368,< 4
same,PXC50,MAX_EFFECT 17.23237598,< 4
Cc1nc(NCCNC(=O)c2ccccc2)c2c3c(sc2n1)CCCC3,PXC50,MAX_EFFECT 14.39393939,< 4
same,PXC50,MAX_EFFECT 19.3877551,< 4
Cc1sc2nc(CCN)nc(N3CCC(N4CCCC4)CC3)c2c1C,PXC50,MAX_EFFECT 14.62140992,< 4
same,PXC50,MAX_EFFECT 16.44908616,< 4
CC(=O)N1CCN(c2ccc3ncc(-c4ccc5onc(N)c5c4)n3n2)CC1,PXC50,MAX_EFFECT 15.77608142,< 4
same,PXC50,MAX_EFFECT 16.66666667,< 4
Cc1cc(C)n(-c2nc(N3CCCC3)c3c4c(sc3n2)CCCC4)n1,PXC50,MAX_EFFECT 18.42105263,< 4
same,PXC50,MAX_EFFECT 18.75,< 4
Cc1cc(C)n(-c2nc(NC3CCCC3)c3c4c(sc3n2)CCCC4)n1,PXC50,MAX_EFFECT 22.91666667,< 4
same,PXC50,MAX_EFFECT 34.21052632,< 4
Cc1nc(NC(Cc2ccccc2)C(=O)O)c2c3c(sc2n1)CCCC3 (stereo not drawn),PXC50,MAX_EFFECT 23.07692308,< 4
same,PXC50,MAX_EFFECT 25.24509804,< 4
Cc1nc(N[C@@H](Cc2ccccc2)C(=O)O)c2c3c(sc2n1)CCCC3,PXC50,MAX_EFFECT 23.48484848,< 4
same,PXC50,MAX_EFFECT 27.55102041,< 4
Cc1nc(N2CCCCC2)c2c(-c3cccs3)csc2n1,PXC50,MAX_EFFECT 30.98236776,< 4
same,PXC50,MAX_EFFECT 31.29770992,< 4
Nc1nc(CSc2ccccn2)nc2sc3c(c12)CCCC3,PXC50,MAX_EFFECT 37.33333333,< 4
same,PXC50,MAX_EFFECT 37.56613757,< 4
Cc1cc2ccc(N3CCN(S(C)(=O)=O)CC3)n2cc1C(=O)NC1CCCC1,PXC50,MAX_EFFECT 43.22916667,< 4
same,PXC50,MAX_EFFECT 44.29824561,< 4
COCCNc1nc(CN2CCOCC2)nc2sc3c(c12)CCCC3,PXC50,MAX_EFFECT -0.877192982,< 4
same,PXC50,MAX_EFFECT -1.5625,< 4
Cc1nc(N(C)C)c2c3c(sc2n1)CCCC3,PXC50,MAX_EFFECT 4.166666667,< 4
same,PXC50,MAX_EFFECT 4.385964912,< 4
N[C@H](COc1cccc(F)c1Oc1ccc(Cl)cc1)C1CCOCC1,PXC50,MAX_EFFECT 9.316770186,< 4
same,PXC50,MAX_EFFECT 10.44776119,< 4
Cn1cc(CN2CCC(F)(F)C3(CCN(c4ncccn4)C3)C2)cn1 (stereo not drawn),PXC50,MAX_EFFECT -0.938967136,< 4
same,PXC50,MAX_EFFECT -2.777777778,< 4
CCc1nc(NCCOC)c2c3c(sc2n1)CCC3,PXC50,MAX_EFFECT 5.793450882,< 4
same,PXC50,MAX_EFFECT 9.41475827,< 4
COc1cccc(-c2cc(C(F)(F)F)nc(N(C)C)n2)c1,PXC50,MAX_EFFECT 5.18134715,< 4
same,PXC50,MAX_EFFECT 6.914893617,< 4
NCC1CC1c1ccc(Cl)cc1Cl (stereo not drawn),PXC50,"BOTTOM -0.51010351, HILLSLOPE 1.132508714, MAX_EFFECT 55.5075594, TOP 100.0",3.07
same,PXC50,MAX_EFFECT 48.09885932,< 3
CS(=O)(=O)N1CCN(c2ccc3ccc(C(=O)NCCN4CCS(=O)(=O)CC4)cn23)CC1,PXC50,"BOTTOM 1.003127248, HILLSLOPE 2.200420441, MAX_EFFECT 73.49177331, TOP 74.60069177",4.88
same,PXC50,"BOTTOM 1.050104582, HILLSLOPE 2.645513549, MAX_EFFECT 70.81339713, TOP 67.22785398",4.94
Cc1sc2nc(CCN)nc(N(C)CCCC3CCCO3)c2c1C (stereo not drawn),PXC50,MAX_EFFECT 15.90909091,< 4
same,PXC50,MAX_EFFECT 18.36734694,< 4
Cc1nc(N2CCC(C(O)CC(C)C)CC2)c2ccsc2n1 (stereo not drawn),PXC50,MAX_EFFECT 3.626943005,< 4
same,PXC50,MAX_EFFECT 4.255319149,< 4
COCCNc1nc(-c2cccnc2)nc2sc3c(c12)CCCC3,PXC50,MAX_EFFECT 11.84210526,< 4
same,PXC50,MAX_EFFECT 12.5,< 4
CC(=O)N1CCCC(NC(=O)c2ccc3ccc(N4CCN(S(C)(=O)=O)CC4)n3c2)C1 (stereo not drawn),PXC50,"BOTTOM 3.656156878, HILLSLOPE 2.486754691, MAX_EFFECT 66.17915905, TOP 66.88204214",4.81
same,PXC50,"BOTTOM -4.526143978, HILLSLOPE 1.702686974, MAX_EFFECT 60.76555024, TOP 62.80104332",5
CC1CCN(c2nc3c(c(C(F)(F)F)n2)CCCCC3)CC1,PXC50,MAX_EFFECT 8.396946565,< 4
same,PXC50,MAX_EFFECT 11.83879093,< 4
CCCC(=O)N1CCC(c2ncc3c(n2)CCNC3)CC1,PXC50,MAX_EFFECT 6.802721088,< 4
same,PXC50,MAX_EFFECT 13.45794393,< 4
Cc1nc(NCCO)c2c3c(sc2n1)CCC3,PXC50,MAX_EFFECT 6.632653061,< 4
same,PXC50,MAX_EFFECT 7.828282828,< 4
